In the library only some 9.6% were active in any assay of this set; here they are far more common.
USP17 block – blocks human USP17 ubiquitin-rhodamine cleavage. A8MUK1. purified USP17, Ub-rhodamine cleavage fluorescence, 3 h. inhibition, % at 50 µM. actives 6.5% (n = 47,000)
USP30 block – blocks human USP30 ubiquitin-rhodamine cleavage | Q70CQ3 | purified USP30, Ub-rhodamine cleavage fluorescence | inhibition, % at 25 µM | actives 5.3% (n = 47,000) | AID 1645860
* marks the source's active call; other numbers are inactive results. Cut-off read from the data, not from the text of the source: active = inhibition above about 30%; inactive = the rest.

Screening COc1cc(Cl)ccc1-c1nc(-c2ccn3cnnc3c2)no1 returned USP17 block -28 and USP30 block -78.
Screening CCn1nccc1-c1cccc(-c2noc(-c3ccc(OC)cc3)n2)c1 returned USP17 block -15 and USP30 block -23.
Screening O=C(Cc1ccccc1C(=O)O)Nc1cccc2ccccc12 returned USP17 block 26 and USP30 block -117.
`Cc1c(C(=O)Nc2ccccn2)oc2ccccc12` gave USP17 block 13.
Screening COc1ccc(NS(=O)(=O)c2ccc(OC)c(NC(=O)c3ccc(OC)cc3)c2)cc1 returned USP17 block 5 and USP30 block 15.
Screening COc1ccc(Sc2nc(-c3ccccn3)ncc2OC)cc1 returned USP17 block 6 and USP30 block 35*.
Screening Cc1ccc(-c2ccccc2CC2CN(C(=O)Cn3nc(C)nc3C)CCNC2=O)cc1 (stereo not drawn) returned USP17 block 16 and USP30 block 9.
For CC1=C(c2ccc(F)cc2)S(=O)(=O)NC1=NCC(=O)Nc1ccc(F)cc1 the results were USP17 block 0 and USP30 block 52*.
CC12CN3CC(c4ccccc4)(CN(C1)C3c1ccc(O)cc1)C2=O (stereo not drawn) was read as USP17 block -5 and USP30 block -11.
CCc1ccccc1NC(=O)Cn1c(=O)n(CCC(=O)NCC2CCCO2)c(=O)c2cc(OC)c(OC)cc21 (stereo not drawn) was read as USP17 block 30* and USP30 block 16.
CN(C)c1cc(-n2cnc(C(=O)NCc3ccccc3Cl)c2)ncn1 was read as USP17 block 52* and USP30 block 28.
`O=C(Nc1nc(-c2ccccc2)ns1)c1ccc(F)cc1` gave USP17 block 0 and USP30 block 3.
COc1ccc(CC(=O)Nc2ccccc2C(=O)Nc2ccc3c(c2)OCO3)cc1 was read as USP17 block 16 and USP30 block 15.
Screening Cc1cccc(Nc2cc(C3CCCN(C(=O)c4cncnc4)C3)ccn2)n1 (stereo not drawn) returned USP17 block 0 and USP30 block -3.
O=S1(=O)CCC(S(=O)(=O)Nc2cccc(C(F)(F)F)c2)C1 (stereo not drawn) was read as USP17 block -38 and USP30 block -96.
CCc1ccc(NC(=O)Cc2nnc(-c3ccc4ncccc4c3)o2)cc1 was read as USP17 block 63* and USP30 block 43*.
Screening C[C@H](O)Cc1cc2cc(O)cc(O)c2c(=O)o1 returned USP17 block -3 and USP30 block 0.
`COc1ccc2c(c1)CCc1c-2n[nH]c1-c1nc(-c2ccccn2)no1` gave USP17 block 33* and USP30 block -58.
For FC(F)(F)Oc1ccc(CN2CCC(c3nc(-c4cccnc4)no3)CC2)cc1 the results were USP17 block 4 and USP30 block 25.
Screening N#Cc1ccccc1Cn1c(=O)n(CCCCC(=O)NCCc2ccccc2)c(=O)c2ccccc21 returned USP17 block 78* and USP30 block 19.
`O=C(COC(=O)C1(c2cccc(F)c2)CCCC1)c1ccc2c(c1)OCCO2` gave USP17 block -2 and USP30 block -3.
COc1ccc(/C=C/C(=O)Nc2c3c(nc4c2CCC4)CCCC3)cc1 was read as USP17 block 38* and USP30 block 61*.
CC(=O)Nc1c(-c2ccc(C)cc2)c(C)nn1-c1ccc(C(=O)Nc2cccc(C#N)c2)cc1 was read as USP17 block 49* and USP30 block -10.
`COc1ccc(NC(c2nnc(-c3ccccc3)o2)c2ccccc2F)c(OC)c1` (stereo not drawn) gave USP17 block -2 and USP30 block -154.
OCCNc1nc(-c2ccccc2)nc2c1oc1ccccc12 was read as USP17 block 60* and USP30 block 71*.
N#C/C(=C/c1ccc(OCc2cccc(C(=O)O)c2)cc1)c1ccccc1 was read as USP17 block 27 and USP30 block 26.
Screening O=C(/C=C/c1ccco1)c1cccc([N+](=O)[O-])c1 returned USP17 block 83* and USP30 block 3.
`O=C(c1cn(-c2cccc(F)c2)nn1)N1CCN(c2ccccc2)CC1` gave USP17 block -10 and USP30 block -140.
Screening COc1ccc(/C=C/C(=O)N(Cc2cccc(Cl)c2)C2CCS(=O)(=O)C2)cc1 (stereo not drawn) returned USP17 block 2 and USP30 block 1.
`COc1ccc(-c2nc(-c3cccc(-c4ccn[nH]4)c3)no2)cc1F` gave USP17 block 9 and USP30 block -38.
Screening Cc1nn2c(C3CCN(C(=O)c4ccccc4)C3)ccnc2c1Cn1cncn1 (stereo not drawn) returned USP17 block 6 and USP30 block 22.
`O=C(Nc1nc2c(s1)CCCC2)c1cccc(Cl)c1Cl` gave USP17 block 16 and USP30 block -2.
